Activity calls are given as the source filed them. Calls follow the shape of the dose curve; as a rule, active = well fitted curve in the direction sought with a large enough effect; inconclusive = small, poorly fitted or top-dose-only effect, or another doubt; inactive = no such curve, though single readings can be large or run the other way.

This experiment deals with Hexokinase-4 (Homo sapiens) + Glucokinase regulatory protein (Homo sapiens) (UniProt P35557+Q14397). Kind of experiment: qHTS assay for inhibitors of recombinant human GCK-GKRP interaction: HTRF assay (AID 743207).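 Also: 0% = DMSO with GCK present and -100% = DMSO wells lacking GCK.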 As to conditions: recombinant GCK-GKRP HTRF binding, 60 min, with sorbitol-6-phosphate; series mostly up to 57.5 µM; activity change, negative = inhibition: at the top concentration. Summed up: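 HTRF binding of 5 nM GST-GCK and 5 nM FLAG-GKRP with 2 uM S6P in pH 7.1 Hepes buffer (MgCl2, KCl, DTT, Tween 20, BSA). Anti-FLAG XL665 and anti-GST donor added, 60 min at room temperature; 665/615 nm read, normalized to with- and without-GCK controls.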
Sequence of Hexokinase-4 (Homo sapiens) + Glucokinase regulatory protein (Homo sapiens) (P35557 whole entry, looked up): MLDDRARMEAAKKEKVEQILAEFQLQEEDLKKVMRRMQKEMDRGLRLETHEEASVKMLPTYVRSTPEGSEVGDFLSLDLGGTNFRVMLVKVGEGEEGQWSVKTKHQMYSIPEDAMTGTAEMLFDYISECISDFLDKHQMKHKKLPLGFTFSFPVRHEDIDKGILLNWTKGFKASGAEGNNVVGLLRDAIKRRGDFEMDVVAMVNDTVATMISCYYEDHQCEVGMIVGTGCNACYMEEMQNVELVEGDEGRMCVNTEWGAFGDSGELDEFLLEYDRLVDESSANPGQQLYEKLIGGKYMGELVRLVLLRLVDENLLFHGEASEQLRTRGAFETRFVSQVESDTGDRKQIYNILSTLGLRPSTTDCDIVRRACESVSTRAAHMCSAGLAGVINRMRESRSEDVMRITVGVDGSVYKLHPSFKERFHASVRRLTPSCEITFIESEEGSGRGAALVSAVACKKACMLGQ
Sequence of Hexokinase-4 (Homo sapiens) + Glucokinase regulatory protein (Homo sapiens) (Q14397 whole entry, looked up): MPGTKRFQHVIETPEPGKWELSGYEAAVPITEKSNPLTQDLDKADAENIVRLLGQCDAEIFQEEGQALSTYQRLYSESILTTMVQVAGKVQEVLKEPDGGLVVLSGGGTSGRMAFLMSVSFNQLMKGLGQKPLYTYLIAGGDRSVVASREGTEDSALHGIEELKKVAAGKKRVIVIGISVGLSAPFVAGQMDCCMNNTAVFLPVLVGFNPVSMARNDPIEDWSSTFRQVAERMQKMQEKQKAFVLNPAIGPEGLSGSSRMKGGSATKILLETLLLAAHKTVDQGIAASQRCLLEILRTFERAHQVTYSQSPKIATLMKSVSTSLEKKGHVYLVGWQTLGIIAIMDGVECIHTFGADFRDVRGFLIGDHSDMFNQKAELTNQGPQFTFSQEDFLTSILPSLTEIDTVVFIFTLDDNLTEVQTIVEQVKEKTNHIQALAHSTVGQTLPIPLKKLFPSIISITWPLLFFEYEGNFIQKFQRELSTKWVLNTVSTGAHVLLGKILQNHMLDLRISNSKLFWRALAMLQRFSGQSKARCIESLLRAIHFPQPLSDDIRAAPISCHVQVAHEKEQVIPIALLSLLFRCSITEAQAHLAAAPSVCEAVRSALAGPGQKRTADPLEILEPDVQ
In the case of `Nc1ccc(CCNc2ncnc3c2ncn3C2OC(CO)C(O)C2O)cc1` (stereo not given), the “activity change, negative = inhibition” value is -2.09% (inactive).
In the case of `CCCCCCN(CCCCCC)C(=O)Cc1c(-c2ccc(F)cc2)[nH]c2ccccc12`, the “activity change, negative = inhibition” value is 3.32% (inactive).
Then `N[C@H](C(=O)O)[C@H](O)C(=O)O`, with 2.57% (inactive); and `CNc1ncnc2c1ncn2[C@H]1C[C@H](OP(=O)(O)O)[C@@H](COP(=O)(O)O)O1`, with -7.4% (inactive); and `O=c1[nH]ccc2c(O)cccc12`, with 13% (inactive).
For `O=C1Cc2c([nH]c3ccc(Br)cc23)-c2ccccc2N1`, the “activity change, negative = inhibition” value is -4.02% (inactive).
The result for `C=C1C(=O)O[C@@H]2[C@H]3O[C@]3(C)CCC=C(C)CC[C@@H]12` reads 14.2% (inactive).
Consider `N#CC(C#N)=C(N)/C(C#N)=C/c1ccc(O)cc1`, for which the “activity change, negative = inhibition” value was -2.89% (inactive).
Then `CC[C@H](NC(=O)c1c(C)c(-c2ccccc2)nc2ccccc12)c1ccccc1`, with -0.502% (inactive); and `C[C@H](O)C(=O)C1=Nc2c(nc(N)[nH]c2=O)NC1`, with 5.1% (inactive).
For the molecule `CCN1C(=O)C=CC1=O`, the “activity change, negative = inhibition” value is -3.82% (inactive).
Then `CNCCc1cnc(CCC(c2ccccc2)c2ccccc2)[nH]1`, with -15.2% (inactive).
`COc1cc(C(O)CO)ccc1O` (stereo not given): the “activity change, negative = inhibition” value is -0.824% (inactive).
In the case of `NC1C=CC=C(C(=O)O)C1` (stereo not given), the “activity change, negative = inhibition” value was -5.8% (inactive).
The result for `O=C(O)/C=C/c1cnc[nH]1` reads 7.05% (inactive); that for `CN1CCC2(CCN3CCc4c(oc5ccccc45)C3C2)N(C)C1=O` (stereo not given), 9.24% (inactive).
As for `CN1Cc2sccc2C(c2ccc(O)c(O)c2)C1` (stereo not given), the “activity change, negative = inhibition” value is 0.968% (inactive).
For `C=C1C[C@@]23CC[C@H]4[C@@](C)(CCC[C@@]4(C)C(=O)O)[C@@H]2CC[C@]1(O)C3`, the “activity change, negative = inhibition” value is -11.6% (inactive).
The result for `Cc1nc2n(c(=O)c1CCN1CCC(c3noc4cc(F)ccc34)CC1)CCCC2O` (stereo not given) reads 1.25% (inactive).
The result for `[N-]=[N+]=Nc1ccc(C(=O)CSC[C@H](NC(=O)CC[C@H](N)C(=O)O)C(=O)NCC(=O)O)cc1` reads -2.84% (inactive).

Values taken from PubChem BioAssay (NCATS).
